Assay results reported in PubChem BioAssay (Tox21).
Results filed as inconclusive are left out. The source made the active and inactive calls. Unless noted, calls follow the shape of the dose curve; as a rule, active = well fitted curve in the direction sought with a large enough effect in the repeat runs; inconclusive = weak or mixed curves; inactive = no such curve, though single readings can be large; an effect the other way counts as inactive or inconclusive.

Tests used:
[1] = qHTS assay to identify small molecule agonists of the peroxisome proliferator-activated receptor delta (PPARd) signaling pathway - cell viability counter screen (AID 743211); also: % is scaled to controls: 0 for no effect and ±100 for the full control effect; nearly all actives have a fitted effect of over 55% in size
Outline: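 Following 5 h plating at 37 C and 5% CO2, PPARd UAS-bla HEK293H cells took up test compounds for 17 h. Viability was quantified by luminescence 30 min after CellTiter-Glo addition at room temperature.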

[2] = target: Peroxisome proliferator-activated receptor delta (Homo sapiens) (UniProt Q03181); assay: qHTS assay to identify small molecule agonists of the peroxisome proliferator-activated receptor delta (PPARd) signaling pathway (AID 743212; calls by dose curve; also: % is scaled to controls: 0 for no effect and ±100 for the full control effect)
Peroxisome proliferator-activated receptor delta (Homo sapiens), sequence (Q03181 whole entry, looked up): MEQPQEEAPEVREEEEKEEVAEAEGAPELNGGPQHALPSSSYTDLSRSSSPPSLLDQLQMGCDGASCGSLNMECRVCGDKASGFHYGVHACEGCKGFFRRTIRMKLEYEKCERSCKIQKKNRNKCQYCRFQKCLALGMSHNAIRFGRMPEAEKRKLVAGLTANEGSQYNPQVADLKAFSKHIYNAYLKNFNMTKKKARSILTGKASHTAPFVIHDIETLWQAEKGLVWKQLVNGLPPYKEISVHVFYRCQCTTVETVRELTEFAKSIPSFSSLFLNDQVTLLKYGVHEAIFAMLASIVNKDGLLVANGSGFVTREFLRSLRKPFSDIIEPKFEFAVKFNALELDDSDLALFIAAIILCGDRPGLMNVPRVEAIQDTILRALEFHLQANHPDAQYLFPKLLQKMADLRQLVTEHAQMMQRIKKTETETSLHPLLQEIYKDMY
Outline: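 Beta-lactamase reporter readout: a ratiometric FRET signal from the LiveBLAzer substrate after 2 h at room temperature. Compound exposure at 37 °C in PPARδ-bla HEK293H cells driven by an upstream activator sequence.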

[3] = qHTS assay to identify small molecule antagonists of the peroxisome proliferator-activated receptor delta (PPARd) signaling pathway - cell viability counter screen (AID 743213); also: % is scaled to controls: 0 for no effect and ±100 for the full control effect; nearly all actives have a fitted effect of over 50% in size
Outline: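 CellTiter-Glo was added to PPARd-bla HEK293H wells following 17 h compound treatment in the presence of 300 nM L165041. Luminescence was recorded after 30 min at room temperature.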

[4] = qHTS assay to identify small molecule agonists of the farnesoid-X-receptor (FXR) signaling pathway - cell viability counter screen (AID 743218); also: % is scaled to controls: 0 for no effect and ±100 for the full control effect; nearly all actives have a fitted effect of over 45% in size
Outline: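 Luminescence from CellTiter-Glo, read after 30 min at RT, reports viability of GeneBLAzer FXR-UAS-bla HEK 293T cells treated 16 h with compounds in the wells used for the beta-lactamase reporter.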

[5] = qHTS assay to identify small molecule antagonists of the farnesoid-X-receptor (FXR) signaling pathway - cell viability counter screen (AID 743221; active = well fitted cell-killing curve with a large enough effect in the repeat runs, not every such curve was filed as active; also: % is scaled to controls: 0 for no effect and ±100 for the full control effect; nearly all actives have a fitted effect of over 50% in size)
Outline: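 Compound effects on cell number were measured as CellTiter-Glo luminescence in HEK 293T cells expressing FXR-UAS-bla, after 16 h at 37 C with 50 uM CDCA (final).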

[6] = target: Vitamin D3 receptor (Homo sapiens) (UniProt P11473); assay: qHTS assay to identify small molecule agonists of the vitamin D receptor (VDR) signaling pathway (AID 743222; calls by dose curve; also: % is scaled to controls: 0 for no effect and ±100 for the full control effect)
Vitamin D3 receptor (Homo sapiens), sequence (P11473 whole entry, looked up): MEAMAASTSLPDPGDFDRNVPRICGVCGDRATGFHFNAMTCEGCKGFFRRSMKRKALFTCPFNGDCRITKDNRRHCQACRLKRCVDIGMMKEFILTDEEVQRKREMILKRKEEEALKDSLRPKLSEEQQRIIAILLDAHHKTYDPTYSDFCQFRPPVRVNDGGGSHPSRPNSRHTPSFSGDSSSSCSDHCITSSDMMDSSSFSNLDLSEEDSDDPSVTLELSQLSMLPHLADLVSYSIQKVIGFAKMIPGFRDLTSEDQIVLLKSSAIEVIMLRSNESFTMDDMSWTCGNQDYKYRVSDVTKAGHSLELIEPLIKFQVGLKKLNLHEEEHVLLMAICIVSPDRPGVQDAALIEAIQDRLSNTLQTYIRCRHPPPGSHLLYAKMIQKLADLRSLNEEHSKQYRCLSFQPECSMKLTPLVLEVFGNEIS
Outline: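 Beta-lactamase reporter readout (LiveBLAzer B/G FRET, 2 h RT) in VDR-bla cells after 16 h compound treatment at 37C, 5% CO2; cells pre-incubated 4 h before pin transfer of DMSO solutions.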

[7] = target: Vitamin D3 receptor (Homo sapiens) (UniProt P11473); assay: qHTS assay to identify small molecule antagonists of the vitamin D receptor (VDR) signaling pathway (AID 743223; active = well fitted inhibition curve with a large enough effect in the signal ratio in the repeat runs, not every such curve was filed as active; the % refers to the signal ratio; also: % is scaled to controls: 0 for no effect and ±100 for the full control effect)
Outline: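 Beta-lactamase activity in VDR-bla cells is measured by FRET substrate fluorescence (2 h, room temperature) after cells spend 16 h at 37C with test compound and 3 nM final 1alpha,25-dihydroxyvitamin D3.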

[8] = qHTS assay to identify small molecule agonists of the NFkB signaling pathway (AID 1159509; active = well fitted curve in the direction sought with a large enough effect in the signal ratio in the repeat runs, not every such curve was filed as active; the % refers to the signal ratio; also: series mostly up to about 61 µM; % is scaled to controls: 0 for no effect and ±100 for the full control effect)
Outline: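 Agonist activity was read as beta-lactamase-driven FRET change (460 and 530 nm emission, 405 nm excitation) following 1.5 hr substrate loading at room temperature. Beforehand, ME-180 NFkB-bla reporter cells were treated with compounds for 5 hr at 37 C.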

[9] = qHTS assay to identify small molecule agonists of the NFkB signaling pathway - cell viability counter screen (AID 1159515; calls by dose curve; also: series mostly up to about 61 µM; % is scaled to controls: 0 for no effect and ±100 for the full control effect; nearly all actives have a fitted effect of over 55% in size)
Outline: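 ME-180 NFkB-bla cells, 2,000/well; overnight attach; compound 5 hr, 37 C/5% CO2; LiveBLAzer substrate 1.5 hr RT; then CellTiter-Glo in same wells, 30 min RT, luminescence read.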

[10] = qHTS assay to identify small molecule agonists of the endoplasmic reticulum stress response signaling pathway (AID 1159516; active = well fitted activation curve with a large enough effect in the signal ratio in the repeat runs, not every such curve was filed as active; the % refers to the signal ratio; also: % is scaled to controls: 0 for no effect and ±100 for the full control effect)
Outline: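 HeLa ESRE-bla reporter line; cpd 5 h, 37 C/5% CO2; LiveBLAzer B/G FRET substrate 2 h RT; ex 405, em 460/530 nm.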

[11] = qHTS assay to identify small molecule agonists of the endoplasmic reticulum stress response signaling pathway - cell viability counter screen (AID 1159517; calls by dose curve;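 also: HeLa cells carrying an ER stress response element beta-lactamase reporter; series mostly up to about 61 µM; % is scaled to controls: 0 for no effect and ±100 for the full control effect; nearly all actives have a fitted effect of over 50% in size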)
Outline: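 ESRE-bla HeLa cells (1,500/well) were plated overnight at 37 C and exposed to compounds for 5 hr. After the 2 hr beta-lactamase substrate read, CellTiter-Glo went into the same wells, and luminescence was read after 30 min at room temperature.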

[12] = qHTS assay to identify small molecule antagonists of the retinoid-related orphan receptor gamma (ROR-gamma) signaling pathway - cell viability counter screen (AID 1159520); also: % is scaled to controls: 0 for no effect and ±100 for the full control effect; nearly all actives have a fitted effect of over 50% in size
Outline: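 Cytotoxicity was read from cellular ATP (CellTiter-Glo luminescence) after 16 hr at 37 C with 1 uM doxycycline induction. The inducer was added 2 hr after compound transfer to Tet-on ROR gamma CHO cells.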

[13] = target: Nuclear receptor ROR-gamma (Homo sapiens) (UniProt P51449); assay: qHTS assay to identify small molecule antagonists of the retinoid-related orphan receptor gamma (ROR-gamma) signaling pathway (AID 1159521)
Outline: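 Screening format: cell-based luciferase reporter in CHO cells with doxycycline-inducible RORγ. Compound pre-exposure lasts 2 h, doxycycline is 1 uM final, induction runs 16 h at 37 C, and ONE-Glo luminescence is read.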

[14] = qHTS assay to identify small molecule agonists of the AP-1 signaling pathway - cell viability counter screen (AID 1159525; calls by dose curve; also: nearly all actives have a fitted effect of over 55% in size)
Outline: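 Intracellular ATP by Cell Titer Glo luminescence (30 min, RT) in the same ME-180 AP-1-bla wells after the 5 h compound exposure at 37 °C. Normalised to tetra n-octyl ammonium bromide and DMSO controls.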

[15] = qHTS assay to identify small molecule agonists of the AP-1 signaling pathway (AID 1159526; calls by dose curve; also: % is scaled to controls: 0 for no effect and ±100 for the full control effect)
[16] = qHTS assay to identify small molecule agonists of the vitamin D receptor (VDR) signaling pathway - cell viability counter screen (AID 743224)
Outline: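 Cytotoxicity counter screen: VDR-bla cells, 16 h compound exposure at 37C, 5% CO2; CellTiter-Glo luminescence, 30 min RT, same wells as bla read.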

[17] = qHTS assay to identify small molecule antagonists of the vitamin D receptor (VDR) signaling pathway - cell viability counter screen (AID 743225)
Outline: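 In this counter screen, VDR-bla HEK 293T cells receive test compound plus 3 nM final calcitriol for 16 h at 37C. Room-temperature steps of 2 h with the beta-lactamase substrate, then 30 min with CellTiter-Glo, precede the luminescence read.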

[18] = target: Peroxisome proliferator-activated receptor delta (Homo sapiens) (UniProt Q03181); assay: qHTS assay to identify small molecule antagonists of the peroxisome proliferator-activated receptor delta (PPARd) signaling pathway (AID 743215; active = well fitted inhibition curve with a large enough effect in the signal ratio in the repeat runs, not every such curve was filed as active; the % refers to the signal ratio)
Outline: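 HEK293H GeneBLAzer PPARd UAS-bla reporter cells; cpd + L165041 300 nM final, 17 h 37 C; LiveBLAzer B/G FRET substrate 2 h RT; fluorescence intensity read-out. Antagonist mode.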

[19] = target: Bile acid receptor (Homo sapiens) (UniProt Q96RI1); assay: qHTS assay to identify small molecule antagonists of the farnesoid-X-receptor (FXR) signaling pathway (AID 743217; active = well fitted inhibition curve with a large enough effect in the signal ratio in the repeat runs, not every such curve was filed as active; the % refers to the signal ratio; also: % is scaled to controls: 0 for no effect and ±100 for the full control effect)
Bile acid receptor (Homo sapiens), sequence (Q96RI1 whole entry, looked up): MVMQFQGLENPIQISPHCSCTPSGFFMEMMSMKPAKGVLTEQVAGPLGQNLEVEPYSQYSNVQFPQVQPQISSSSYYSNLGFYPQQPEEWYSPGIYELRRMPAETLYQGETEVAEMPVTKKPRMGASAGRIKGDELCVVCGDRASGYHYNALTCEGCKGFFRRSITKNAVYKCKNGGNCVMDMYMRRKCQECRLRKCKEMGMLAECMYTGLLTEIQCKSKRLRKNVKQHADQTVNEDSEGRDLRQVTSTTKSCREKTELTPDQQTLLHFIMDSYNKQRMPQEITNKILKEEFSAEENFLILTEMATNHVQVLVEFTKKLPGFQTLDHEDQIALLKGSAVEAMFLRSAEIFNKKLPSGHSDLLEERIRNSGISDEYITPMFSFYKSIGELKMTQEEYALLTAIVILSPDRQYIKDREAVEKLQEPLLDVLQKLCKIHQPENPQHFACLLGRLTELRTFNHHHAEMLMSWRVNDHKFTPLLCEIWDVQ
Outline: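 Read-out: beta-lactamase FRET fluorescence (LiveBLAzer B/G substrate, 2 h, room temperature) in GeneBLAzer FXR-UAS-bla HEK 293T cells. Compounds were co-dosed with 50 uM chenodeoxycholic acid (final) and incubated 16 h at 37 °C.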

[20] = target: Bile acid receptor (Homo sapiens) (UniProt Q96RI1); assay: qHTS assay to identify small molecule agonists of the farnesoid-X-receptor (FXR) signaling pathway (AID 743220; active = well fitted activation curve with a large enough effect in the signal ratio in the repeat runs, not every such curve was filed as active; the % refers to the signal ratio; also: % is scaled to controls: 0 for no effect and ±100 for the full control effect)
Outline: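 FXR-UAS-bla HEK 293T cells carrying a UAS-driven beta-lactamase reporter were plated for 5 h at 37C/5% CO2, then exposed to DMSO-dissolved Tox21 10K compounds for 16 h at 37C. A LiveBLAzer B/G FRET substrate was loaded for 2 h at room temperature before fluorescence reading.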

CCS(=O)(=O)CCn1c([N+](=O)[O-])cnc1C
inactive: outcome [1] | outcome [2] | outcome [3] | Potency [4] | outcome [5] | outcome [6] | outcome [7] | outcome [8] | outcome [9] | outcome [10] | outcome [11] | outcome [12] | outcome [13] | outcome [14] | outcome [15]

O=C1CC[C@H](C(=O)N2CCCCC2)N1
inactive: outcome [1] | outcome [2] | outcome [3] | outcome [5] | outcome [16] | outcome [17] | outcome [8] | outcome [9] | outcome [10] | outcome [11] | outcome [12] | outcome [13] | outcome [14] | outcome [15]

C=C(C)C(=O)OC1CC(C)CC(C)(C)C1 (centres undefined)
inactive: outcome [1] | outcome [2] | outcome [18] | outcome [19] | Potency [4] | outcome [20] | outcome [5] | outcome [6] | outcome [7] | outcome [16] | outcome [17] | outcome [8] | outcome [9] | outcome [10] | outcome [11] | outcome [12] | outcome [13] | outcome [14] | outcome [15]

OC[C@@H](O)[C@H](O)[C@@H](O)[C@@H](O)CO
inactive: outcome [1] | outcome [3] | Potency [4] | outcome [5] | outcome [6] | outcome [16] | outcome [17] | outcome [8] | outcome [9] | outcome [10] | outcome [11] | outcome [12] | outcome [13] | outcome [14] | outcome [15]

O=CO
inactive: activity change, negative = cytotoxicity [1] 1.94% [at 5.95 µM] | viability change, negative = cytotoxic [3] 11.9% [at 6.26 µM] | activity change, negative = inhibition [19] -0.433% [at 5.95 µM] | viability change, negative = cytotoxic [4] 0.465% [at 5.95 µM] | activation [20] -0.16% [at 5.95 µM] | activity change, negative = cytotoxicity [5] -2.88% [at 5.95 µM] | activation [6] -1.04% [at 6.01 µM] | activity change, negative = inhibition [7] 3.44% [at 6.95 µM] | activity change, negative = cytotoxicity [16] -15.6% [at 5.95 µM] | viability change, negative = cytotoxic [17] 3.57% [at 6.95 µM] | activation [8] -0.32% [at 6.95 µM] | activity, negative = cytotoxic [9] -18.4% [at 6.95 µM] | activation [10] -2.58% [at 6.95 µM] | activity change, negative = cytotoxicity [11] -1.24% [at 6.95 µM] | activity, negative = cytotoxicity [12] 0.77% [at 8.39 µM] | activity change, negative = inhibition [13] 22.1% [at 8.39 µM] | viability change, negative = cytotoxic [14] 1.49% [at 6.97 µM] | activation [15] 1.24% [at 6.97 µM]

c1ccc(CNc2ncnc3nc[nH]c23)cc1
inactive: outcome [1] | outcome [3] | outcome [19] | outcome [20] | outcome [5] | outcome [6] | outcome [7] | outcome [17] | outcome [8] | outcome [9] | outcome [10] | outcome [11] | outcome [12] | outcome [13] | outcome [14] | outcome [15]

CC(C)C(=O)c1ccccc1
inactive: outcome [1] | outcome [2] | outcome [3] | outcome [18] | outcome [16] | outcome [17] | outcome [8] | outcome [9] | outcome [10] | outcome [11] | outcome [12] | outcome [13] | outcome [14] | outcome [15]

O=C(COCCOCCOCC(=O)Nc1c(I)cc(I)c(C(=O)O)c1I)Nc1c(I)cc(I)c(C(=O)O)c1I
inactive: outcome [1] | outcome [2] | outcome [18] | outcome [5] | outcome [16] | outcome [17] | outcome [8] | outcome [9] | outcome [10] | outcome [11] | outcome [12] | outcome [13] | outcome [14] | outcome [15]

CC1=NN(c2ccc(S(=O)(=O)O)cc2)C(=O)C1N=Nc1ccccc1 (centres undefined)
inactive: outcome [1] | outcome [2] | outcome [3] | outcome [18] | outcome [5] | outcome [6] | outcome [16] | outcome [17] | outcome [8] | outcome [9] | outcome [10] | outcome [11] | outcome [12] | outcome [13] | outcome [14] | outcome [15]

CCCCCC(=O)OCC
inactive: outcome [1] | outcome [3] | Potency [4] | outcome [20] | outcome [5] | outcome [6] | outcome [7] | outcome [16] | outcome [17] | outcome [8] | outcome [9] | outcome [10] | outcome [11] | outcome [12] | outcome [13] | outcome [14] | outcome [15]

CCC(=O)OCCC(C)CCC=C(C)C (centres undefined)
inactive: outcome [1] | outcome [2] | outcome [3] | Potency [4] | outcome [5] | outcome [6] | outcome [7] | outcome [17] | outcome [8] | outcome [9] | outcome [10] | outcome [11] | outcome [12] | outcome [13] | outcome [14] | outcome [15]

C=C(C)C(=O)OCCCCCCOC(=O)C(=C)C
inactive: outcome [1] | outcome [3] | Potency [4] | outcome [5] | outcome [6] | outcome [7] | outcome [16] | outcome [17] | outcome [8] | outcome [9] | outcome [10] | outcome [11] | outcome [12] | outcome [13] | outcome [14] | outcome [15]

CC(C)CCCC(C)CC=O (centres undefined)
inactive: outcome [1] | outcome [2] | outcome [3] | Potency [4] | outcome [5] | outcome [16] | outcome [8] | outcome [9] | outcome [10] | outcome [11] | outcome [12] | outcome [13] | outcome [14] | outcome [15]

CCCCC(CC)C(=O)OC(C)C (centres undefined)
inactive: outcome [1] | outcome [3] | outcome [19] | Potency [4] | outcome [20] | outcome [5] | outcome [6] | outcome [16] | outcome [8] | outcome [9] | outcome [10] | outcome [11] | outcome [12] | outcome [13] | outcome [14] | outcome [15]

OCCCCCCCl
inactive: outcome [1] | outcome [3] | Potency [4] | outcome [5] | outcome [6] | outcome [7] | outcome [8] | outcome [9] | outcome [10] | outcome [11] | outcome [12] | outcome [13] | outcome [14] | outcome [15]
